± gives the standard deviation of the averaged measurements. Over roughly 33,000 sequences, “E-score (rank enrichment, -0.5 to 0.5)” has its median near -0.0028; the highest 2% begin near 0.23. What follows is part of a selection rich in the highest values, with near analogues and random picks from the rest.
System: 2Sb-muMax20 (muMax20 with two 1,3-bis(methyl)benzene Cys staples, A13C/A17C and Q88C/A92C, C-terminal Lys)
Experiment: PBM 8-mer E-score (E-score (rank enrichment, -0.5 to 0.5)); higher = stronger preferential binding
Protocol: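 Protein binding microarray (universal PBM chip covering all 10-mers in fixed probe flanks) with chemically synthesized human Max(13-93) bHLH-LZ analogs (not full-length Max) bearing noncanonical residues (hArg, Tha, Aib, Nle at 65) and aromatic Cys staples. Read-out per 8-mer (and its reverse complement): E-score (rank-based enrichment, -0.5 to 0.5) and Z-score of median probe intensity.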

Sequence	PBM 8-mer E-score
GGTATACA	0.105 ± 0.011
CCCGACAC	-0.0833 ± 0.071
ATCCACAA	0.0617 ± 0.059
AATGACCG	-0.0804 ± 0.021
AGTTAGAA	0.0284 ± 0.083
AGAGGCCC	-0.0713 ± 0.025
AAATAGAA	-0.0324 ± 0.022
ACGCACAG	-0.146 ± 0.017
CAAGGCAC	0.0684 ± 0.076
ACTTGCGG	-0.169 ± 0.047
AGTACGTC	0.257 ± 0.02
GGAATTAA	0.166 ± 0.031
ATCACCCC	0.27 ± 0.0061
CAAGGGGG	-0.105 ± 0.048
GTGCGAAC	-0.083 ± 0.0049
CATGATAA	0.262 ± 0.004
ATTGTACC	0.178 ± 0.035
ATGTATTA	0.216 ± 0.018
ATTAACAA	0.154 ± 0.00047
GTCGTAAC	0.00633 ± 0.033
ACAATAAC	0.18 ± 0.04
ATTCATTG	0.0825 ± 0.018
CTGTGGTC	-0.235 ± 0.017
AGACCTAG	-0.205 ± 0.0049

Sequence	PBM 8-mer E-score
CACAATAA	0.0489 ± 0.053
GCACAACA	0.263 ± 0.066
ACCGTCCG	-0.254 ± 0.034
GCCGCCAC	-0.229 ± 0.042
CTAAAGCA	0.097 ± 0.0042
CCAACGAC	-0.133 ± 0.023
AAATAATG	0.2315 ± 0.002
CTTAATGC	0.234 ± 0.011
ACTGCATG	0.0264 ± 0.067
CATGTTCG	0.00518 ± 0.06
AAACGTGG	0.0929 ± 0.011
CTGACCAC	-0.0726 ± 0.025
CATGTTGC	0.0698 ± 0.024
ATATGAAT	0.269 ± 0.0035
ATATTATG	0.277 ± 0.026
ACAACACC	0.257 ± 0.014
CTCTTTGA	-0.0279 ± 0.036
CTGGGGTA	0.179 ± 0.0054
ATTGATGA	0.0883 ± 0.037
ACACTGCA	-0.0884 ± 0.039
GATGTATA	0.0803 ± 0.029
AACCACGG	-0.276 ± 0.0092
CCATATGC	0.125 ± 0.064
CGTGGAAC	-0.0767 ± 0.0022

Sequence	PBM 8-mer E-score
ATATTAGG	0.287 ± 0.008
AATTTGGA	0.0432 ± 0.015
GCATGTTA	0.165 ± 0.072
AGTGGGGG	0.085 ± 0.077
GCATGTAC	0.172 ± 0.024
ACTCTTTC	0.0291 ± 0.035
CCCCCCAG	-0.319 ± 0.18
CTAGGGTA	-0.0583 ± 0.021
ACCCATAA	0.25 ± 0.023
GCGAGACA	-0.0901 ± 0.089
ACGCAGCA	-0.0676 ± 0.011
CCACGTCC	-0.141 ± 0.039
AAAAAGTT	0.16 ± 0.014
CATATCCG	0.0256 ± 0.071
GCGATCGC	0.261 ± 0.0046
AGTAGGGC	0.0716 ± 0.0035
AGAGAAGG	-0.029 ± 0.046
CAGGAATA	-0.0263 ± 0.13
CCTTATTA	0.28 ± 0.023
AACCGTGC	-0.0303 ± 0.0035
CTCCCGGC	-0.268 ± 0.0042
GGAATGCC	-0.081 ± 0.011
ATATCCTA	0.0634 ± 0.0093
ATAAGTAC	0.236 ± 0.016

Sequence	PBM 8-mer E-score
ACTATAGG	-0.00711 ± 0.032
GAACATGC	0.136 ± 0.0025
ACATGAAA	0.0717 ± 0.024
AATTGAAC	-0.0329 ± 0.083
AACATACG	0.273 ± 0.019
AGGGTTCC	-0.294 ± 0.015
AAATACAT	0.241 ± 0.058
AGCGCTCG	-0.0768 ± 0.062
GATCCCCA	0.153 ± 0.12
CACATAAA	0.0814 ± 0.0052
GCGCGCGA	0.0594 ± 0.082
GAAGGGGA	-0.0692 ± 0.0026
AGCGAACC	-0.0262 ± 0.033
TATAATCA	0.263 ± 0.0093
AACGTGGG	0.196 ± 0.0051
GGCATGCA	-0.0517 ± 0.02
AGCCTCAG	-0.0843 ± 0.053
ATAAGGTA	0.132 ± 0.044
ATGCATTG	0.133 ± 0.0027
ACCGCTTC	-0.17 ± 0.019
GCATGCGA	0.266 ± 0.042
AGTAATTA	0.202 ± 0.03
